Laboratory results reported in PubChem BioAssay (NCATS).
Unmarked numbers belong to inactive results. Inconclusive results are not listed. Active and inactive are the calls of the source. Calls follow the shape of the dose curve; as a rule, active = well fitted inhibition curve with a large enough effect; inconclusive = small, poorly fitted or top-dose-only effect; inactive = flat fitted curve, though single readings scatter. *1 amine or outer side, *2 acyl side, *3 side chain or, on linkers, in order; H or OH if unused. Where a SMILES comes first, the peptide text is derived from it. [ ]: non-standard residue; d: D form. X13 = O=C(C(CC(O)CO)O[*:1])[*:2]; NMeV = CN[CH](C(=O)O)C(C)C; NMeA = CN[CH](C)C(=O)O; βAla = NCCC(=O)O

Target: Glutathione peroxidase 1 (Homo sapiens) (UniProt P07203)
Experiment: Primary qHTS Assay for Inhibitors of Recombinant Selenoprotein Glutathione Peroxidase 1 (GPX1) (AID 1845191); also: nearly all actives have a fitted effect of over 65% in size; as to activity, negative = inhibition: % is scaled to controls: 0 for no effect and ±100 for the full control effect
Settings: recombinant GPX1, GR-coupled NADPH fluorescence, 15 min; series mostly up to 27.7 µM; activity, negative = inhibition: at the top concentration
Method in brief: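 10 nM GPX1 + cpd, 30 min RT; start w/ 1 mM GSH, 0.5 mM cumene hydroperoxide, 0.5 mM NADPH, 100 nM GR, 0.01% BSA; buffer 50 mM Tris-HCl pH 7.5, 2 mM EDTA, 150 mM NaCl; Fl 340/450, 0 & 15 min.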

Glutathione peroxidase 1 (Homo sapiens), sequence (P07203 whole entry, looked up): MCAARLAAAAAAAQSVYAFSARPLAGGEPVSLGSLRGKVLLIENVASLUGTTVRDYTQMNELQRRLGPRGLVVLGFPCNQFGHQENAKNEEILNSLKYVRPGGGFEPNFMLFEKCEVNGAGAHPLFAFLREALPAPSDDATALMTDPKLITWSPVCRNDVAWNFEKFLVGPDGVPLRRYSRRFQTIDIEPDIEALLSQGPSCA

SMILES	outcome	activity, negative = inhibition
CC1=CC(=O)C(=C(C)C)CC2C(C)(O)CCC12O (centres undefined)	inactive [at 48.8 µM]	–
CC(C)c1c(NC(=O)Nc2ccc(Cl)cc2)c(=O)n(-c2ccccc2)n1C	–	-7.69% [at 48.8 µM]
CC1CCC2(C(=O)OC3OC(CO)C(O)C(O)C3O)CCC3(C)C(=CCC4C5(C)CCC(O)C(C)(CO)C5CCC43C)C2C1(C)O (centres undefined)	inactive [at 15.3 µM]	–
Cc1c(Cc2ccc3ccccc3n2)c2cc(F)ccc2n1CC(=O)O	–	-18.6% [at 48.8 µM]
CC(C)c1ccc2c(c1)C(O)CC1C(C)(C(=O)O)CCCC21C (centres undefined)	–	-3.85%

Target: Luciferin 4-monooxygenase (Photinus pyralis) (UniProt P08659)
Experiment: Primary firefly luciferase (FLuc) qHTS assay for identification of artifact compounds. (AID 1845220); also: nearly all actives have a fitted effect of over 60% in size; also: potency is read from the fitted curve at half-maximal effect;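 as to activity change, negative = inhibition: plate controls were DMSO vehicle for no effect and no enzyme for full effect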
Settings: purified firefly luciferase, luminescence, 5 min; series mostly up to 54.1 µM; activity change, negative = inhibition: at the top concentration
Method in brief: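 Cell-free, 1536-well qHTS. Buffer pH 7.6 with 0.01% Tween-20 and 0.05% BSA; 10 uM D-luciferin, 10 uM ATP; 10 nM P. pyralis luciferase; luminescence after 5 min.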

SMILES	outcome	activity change, negative = inhibition	Potency
C/C=C/C=C/C=C/C(=O)O[C@@H]1C=C(CO)[C@](O)(CO)[C@@]2(C)CCCC(C)(C)[C@H]12	inactive	–	–
CCC(C)C1NC(=O)C2CCCN2C(=O)C(CC(O)CO)OC(=O)CCNC(=O)C(C)N(C)C(=O)C(C(C)C)N(C)C1=O (centres undefined) (cyclo([X13]PI[NMeV][NMeA][βAla]); configuration not given here)	inactive [at 25.7 µM]	–	–
C[C@@H]1O[C@@H](O[C@H]2[C@H](OC(=O)[C@]34CCC(C)(C)C[C@H]3C3=CCC5[C@@]6(C)CC[C@H](O[C@@H]7O[C@H](CO[C@@H]8OC[C@H](O)[C@H](O)[C@H]8O[C@@H]8OC[C@@H](O)[C@H](O)[C@H]8O)[C@@H](O)[C@H](O)[C@H]7O)C(C)(C)C6CC[C@@]5(C)[C@]3(C)C[C@H]4O)O[C@H](CO)[C@@H](O)[C@@H]2O)[C@H](O[C@@H]2O[C@H](CO)[C@@H](O)[C@H](O)[C@H]2O)[C@H](O)[C@H]1O[C@@H]1OC[C@@H](O)[C@H](O[C@@H]2OC[C@@H](O)[C@H](O)[C@H]2O)[C@H]1O (some centres undefined)	–	2.11% [at 6.45 µM]	–
C=C1CC[C@@]2(OC1)O[C@H]1CC3[C@@H]4CC=C5C[C@H](O[C@H]6OC[C@@H](O)C(O)[C@@H]6O[C@@H]6O[C@@H](C)[C@H](O)[C@@H](O[C@@H]7O[C@H](CO)[C@@H](O)[C@H](O)[C@H]7O)[C@H]6O)C[C@@H](O)[C@]5(C)C4CC[C@]3(C)[C@H]1[C@@H]2C (some centres undefined)	–	-10.8% [at 11.6 µM]	–
COc1c2ccoc2nc2c(OC)c(O[C@@H]3O[C@@H](C)[C@H](O)[C@@H](O[C@@H]4O[C@H](CO)[C@@H](O)[C@H](O)[C@H]4O)[C@H]3OC(C)=O)ccc12	–	0.472% [at 25.7 µM]	–
CC(C)(Oc1ccc(-c2nc3cc(Cl)ccc3s2)cc1)C(=O)O	–	–	2.39 µM (active)
C[C@@H]1O[C@@H](O[C@H]2[C@H](OC(=O)[C@]34CCC(C)(C)C[C@H]3C3=CCC5[C@@]6(C)C[C@@H](O)[C@@H](O[C@@H]7O[C@H](CO)[C@@H](O)[C@H](O)[C@H]7O)[C@@](C)(CO)C6[C@H](O)C[C@@]5(C)[C@]3(C)CC4)OC[C@H](O)[C@@H]2O)[C@H](O)[C@H](O[C@@H]2OC[C@](O)(CO)[C@H]2O)[C@H]1O[C@@H]1OC[C@@H](O)[C@H](O[C@H]2O[C@H](C)[C@@H](O)[C@H](O)[C@@H]2O)[C@H]1O (some centres undefined)	–	1.3% [at 11.6 µM]	–
CCCN1CCC[C@@H](c2cccc(S(C)(=O)=O)c2)C1	–	-5.16%	–
COc1cc(CC2COC(c3ccc(OC4OC(CO)C(O)C(O)C4O)c(OC)c3)C2CO)ccc1O (centres undefined)	inactive [at 25.7 µM]	–	–
C=Cc1ccc(O[C@@H]2O[C@H](CO[C@@H]3O[C@@H](C)[C@H](O)[C@@H](O)[C@H]3O)[C@@H](O)[C@H](O)[C@H]2O)cc1	inactive [at 25.7 µM]	–	–
COc1ccc(C(=O)OC2C3C=COC(OC4OC(CO)C(O)C(O)C4O)C3C3(CO)OC23)cc1OC (centres undefined)	inactive [at 25.7 µM]	–	–
C=C1C[C@]23C[C@H]1CC[C@H]2[C@]1(C)CC[C@H](O)[C@@](C)(C(=O)O)[C@H]1[C@@H]3C(=O)O	–	-12.1%	–
O=C(NCCN1CCCC1)c1cc(-c2ccc(CN3CCOCC3)cc2)nc2ccc(F)cc12	inactive [at 25.7 µM]	–	–
COc1ccc2c(c1)C=C1Cn3c-2c(C2CCCCC2)c2ccc(cc23)C(=O)NS(=O)(=O)N(C)CCOCCN(C)C1=O	–	-4.28%	–
C/C=C/C1OC2=C(C(=O)OC2(C)O)C(O)C1O (centres undefined)	–	-1.14%	–
O=C(NC/C=C/CN1CCN(c2cccc(Cl)c2Cl)CC1)c1ccc(-c2ccccn2)cc1	inactive	–	–
O=C(O)[C@H](Cc1ccccc1)Oc1ccc(-c2ccccc2)cc1	–	3.49%	–
CC1=CCC(O)C2(C)CCC3C(C)C(=O)OC3C12 (centres undefined)	–	-10.3%	–
CCOC(=O)CSc1nc2c(sc3ccccc32)c(=O)n1CCCN1CCCC1	inactive	–	–
C/C(=C\CC/C(C)=C/CC[C@]1(C)CCc2cc(O)cc(C)c2O1)CC/C=C(\C)C(=O)O	–	0.0838% [at 25.7 µM]	–

SMILES	outcome	activity change, negative = inhibition	Potency
C=C1C2(C)CC3C4(C)C=CC(=O)OC(C)(C)C4CCC3(C)C1(C(=O)OC)C(=O)C(C)(O)C2=O (centres undefined)	–	2.92% [at 25.7 µM]	–
CCC(C)/C=C(C)/C=C/C1=CC2=C(Cl)C(=O)C(C)(OC(C)=O)C(=O)C2=CN1CCCCC(N)C(=O)O (centres undefined)	–	2.92% [at 25.7 µM]	–
CC/C=C\C(O)C(O)C1=C(C)C(=O)C2(O1)C(=O)NC(OC)(C(=O)c1ccccc1)C2O (centres undefined)	–	0.307% [at 25.7 µM]	–
C=C1CC[C@@H]2[C@](C)(CO)[C@H](O[C@@H]3O[C@H](CO)[C@@H](O)[C@H](O)[C@H]3O)CC[C@@]2(C)[C@@H]1C/C=C1/C(=O)OC[C@H]1O	–	-17% [at 25.7 µM]	–
CCC(C)/C=C(C)/C=C/C1=CC2=C(Cl)C(=O)C(C)(OC(C)=O)C(=O)C2=CN1C(CCCN=C(N)N)C(=O)O (centres undefined)	–	-8.59% [at 25.7 µM]	–
CC1(C)CC[C@]2(C(=O)O[C@@H]3O[C@H](CO)[C@@H](O)[C@H](O)[C@H]3O)CC[C@]3(C)C(=CCC4[C@@]5(C)C[C@@H](O)[C@H](O)[C@@](C)(CO)C5[C@H](O)C[C@]43C)C2[C@@H]1O (some centres undefined)	–	4.19% [at 25.7 µM]	–
CNc1nc(C)nc(N[C@H]2CCC[C@@H](C(=O)NCc3ccc(C#N)cc3C(F)(F)F)C2)n1	inactive	–	–
CC(=O)NC(Cc1c[nH]c2ccccc(=O)c12)C(=O)O (centres undefined)	–	-6.17%	–
C[C@]1(O)CC[C@@H]2C(C(=O)O)=CO[C@@H](O[C@@H]3O[C@H](CO)[C@@H](O)[C@H](O)[C@H]3O)[C@@H]21	–	2.66%	–
COc1cc(C(=O)OCC2=CCC3C(C(=O)O)=COC(O[C@@H]4O[C@H](CO)[C@@H](O)[C@H](O)[C@H]4O)C23)ccc1O (some centres undefined)	–	4.03% [at 25.7 µM]	–
C=C[C@H]1[C@H](O[C@@H]2O[C@H](CO)[C@@H](O)[C@H](O)[C@H]2O)OC=C(C(=O)OC)[C@H]1CC=O	–	3.14%	–
O=C(c1c2ccccc2cc2ccccc12)N1CCC(N2CCC[C@@H](C(=O)N3CCOCC3)C2)CC1	inactive	–	–
CC1CCC2(NC1)OC1C(O)C3C4CCC5CC(O[C@@H]6O[C@H](CO)[C@@H](O)[C@H](O)[C@H]6O[C@@H]6O[C@@H](C)[C@H](O)[C@@H](O)[C@H]6O)CCC5(C)C4CCC3(C)C1C2C (some centres undefined)	–	-6.51% [at 25.7 µM]	–
CC(CC(C)O[C@@H]1O[C@H](CO)[C@@H](O)[C@H](O)[C@H]1O)OC(=O)/C=C/c1ccc(O)cc1 (some centres undefined)	inactive [at 25.7 µM]	–	–
CC1=CC(=O)C(=C(C)C)CC2C(C)(O)CCC12O (centres undefined)	inactive	–	–
CC(C)c1c(NC(=O)Nc2ccc(Cl)cc2)c(=O)n(-c2ccccc2)n1C	–	-4.38%	–
CC1CCC2(C(=O)OC3OC(CO)C(O)C(O)C3O)CCC3(C)C(=CCC4C5(C)CCC(O)C(C)(CO)C5CCC43C)C2C1(C)O (centres undefined)	inactive [at 25.7 µM]	–	–
Cc1c(Cc2ccc3ccccc3n2)c2cc(F)ccc2n1CC(=O)O	inactive	–	–
CC(C)c1ccc2c(c1)C(O)CC1C(C)(C(=O)O)CCCC21C (centres undefined)	–	-1.18%	–
